Results: ChEMBL document CHEMBL5724796, “Tm Shift (DSF) assay results for EUbOPEN Chemogenomics Library” (2024)

What was measured:
Details in all cases: Compound concentration 20.0 uM
[1] = molecular target: Tyrosine-protein kinase ABL1 (Homo sapiens) (UniProt P00519)
[2] = molecular target: Bromodomain-containing protein 4 (Homo sapiens) (UniProt O60885)
[3] = molecular target: Cyclin-dependent kinase 2 (Homo sapiens) (UniProt P24941)
[4] = molecular target: Casein kinase I isoform delta (Homo sapiens) (UniProt P48730)
Chain of Casein kinase I isoform delta (Homo sapiens) (P48730 whole entry, looked up, canonical isoform): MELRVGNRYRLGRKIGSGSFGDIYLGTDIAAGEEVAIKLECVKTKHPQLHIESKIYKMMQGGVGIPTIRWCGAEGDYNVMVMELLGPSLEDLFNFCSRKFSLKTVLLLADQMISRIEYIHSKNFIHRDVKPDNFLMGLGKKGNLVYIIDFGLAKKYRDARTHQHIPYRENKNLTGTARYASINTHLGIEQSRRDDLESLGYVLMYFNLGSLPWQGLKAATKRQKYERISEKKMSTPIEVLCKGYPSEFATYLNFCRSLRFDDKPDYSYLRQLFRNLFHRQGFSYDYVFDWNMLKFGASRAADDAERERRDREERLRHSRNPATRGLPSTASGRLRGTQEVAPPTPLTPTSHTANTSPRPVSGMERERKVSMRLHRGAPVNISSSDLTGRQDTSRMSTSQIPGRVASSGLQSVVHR

[5] = molecular target: Glycogen synthase kinase-3 beta (Homo sapiens) (UniProt P49841)
Chain of Glycogen synthase kinase-3 beta (Homo sapiens) (P49841 whole entry, looked up): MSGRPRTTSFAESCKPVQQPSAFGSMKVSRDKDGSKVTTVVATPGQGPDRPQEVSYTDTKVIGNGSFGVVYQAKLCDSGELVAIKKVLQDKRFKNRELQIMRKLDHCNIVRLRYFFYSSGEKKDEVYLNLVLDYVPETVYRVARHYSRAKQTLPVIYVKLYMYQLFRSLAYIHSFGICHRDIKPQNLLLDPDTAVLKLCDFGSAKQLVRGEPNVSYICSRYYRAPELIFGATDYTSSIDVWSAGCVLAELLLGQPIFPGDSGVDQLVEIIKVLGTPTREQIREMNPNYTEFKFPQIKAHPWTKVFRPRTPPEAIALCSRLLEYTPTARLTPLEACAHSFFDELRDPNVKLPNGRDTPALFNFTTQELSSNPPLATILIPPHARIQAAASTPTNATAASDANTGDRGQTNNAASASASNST

[6] = molecular target: Mitogen-activated protein kinase 1 (Homo sapiens) (UniProt P28482)
Chain of Mitogen-activated protein kinase 1 (Homo sapiens) (P28482 whole entry): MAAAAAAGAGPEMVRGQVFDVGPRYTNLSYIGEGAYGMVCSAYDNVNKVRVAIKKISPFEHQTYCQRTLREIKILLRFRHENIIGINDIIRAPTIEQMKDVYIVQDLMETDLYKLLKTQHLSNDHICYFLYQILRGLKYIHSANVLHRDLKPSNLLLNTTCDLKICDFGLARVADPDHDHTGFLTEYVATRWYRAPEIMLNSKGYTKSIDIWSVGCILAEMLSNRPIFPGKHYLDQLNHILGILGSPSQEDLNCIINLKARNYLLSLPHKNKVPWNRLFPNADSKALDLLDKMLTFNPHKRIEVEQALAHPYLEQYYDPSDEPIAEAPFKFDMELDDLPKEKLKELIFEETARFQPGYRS

[7] = molecular target: T1, Aurora kinase A (Homo sapiens) (UniProt O14965)
T1 sequence (whole entry): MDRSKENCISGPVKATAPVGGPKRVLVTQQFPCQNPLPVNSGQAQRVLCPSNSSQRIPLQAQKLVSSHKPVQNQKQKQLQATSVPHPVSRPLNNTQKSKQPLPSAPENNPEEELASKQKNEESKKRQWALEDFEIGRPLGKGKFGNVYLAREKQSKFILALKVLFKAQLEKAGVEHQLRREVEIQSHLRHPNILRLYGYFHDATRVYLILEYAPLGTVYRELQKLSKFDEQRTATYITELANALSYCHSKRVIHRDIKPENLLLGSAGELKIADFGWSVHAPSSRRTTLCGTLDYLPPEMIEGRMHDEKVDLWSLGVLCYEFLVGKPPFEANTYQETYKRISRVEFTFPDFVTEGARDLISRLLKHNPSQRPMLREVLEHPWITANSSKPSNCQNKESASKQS

[8] = molecular target: T2, Transcription intermediary factor 1-alpha (Homo sapiens) (UniProt O15164)
T2 sequence (whole entry): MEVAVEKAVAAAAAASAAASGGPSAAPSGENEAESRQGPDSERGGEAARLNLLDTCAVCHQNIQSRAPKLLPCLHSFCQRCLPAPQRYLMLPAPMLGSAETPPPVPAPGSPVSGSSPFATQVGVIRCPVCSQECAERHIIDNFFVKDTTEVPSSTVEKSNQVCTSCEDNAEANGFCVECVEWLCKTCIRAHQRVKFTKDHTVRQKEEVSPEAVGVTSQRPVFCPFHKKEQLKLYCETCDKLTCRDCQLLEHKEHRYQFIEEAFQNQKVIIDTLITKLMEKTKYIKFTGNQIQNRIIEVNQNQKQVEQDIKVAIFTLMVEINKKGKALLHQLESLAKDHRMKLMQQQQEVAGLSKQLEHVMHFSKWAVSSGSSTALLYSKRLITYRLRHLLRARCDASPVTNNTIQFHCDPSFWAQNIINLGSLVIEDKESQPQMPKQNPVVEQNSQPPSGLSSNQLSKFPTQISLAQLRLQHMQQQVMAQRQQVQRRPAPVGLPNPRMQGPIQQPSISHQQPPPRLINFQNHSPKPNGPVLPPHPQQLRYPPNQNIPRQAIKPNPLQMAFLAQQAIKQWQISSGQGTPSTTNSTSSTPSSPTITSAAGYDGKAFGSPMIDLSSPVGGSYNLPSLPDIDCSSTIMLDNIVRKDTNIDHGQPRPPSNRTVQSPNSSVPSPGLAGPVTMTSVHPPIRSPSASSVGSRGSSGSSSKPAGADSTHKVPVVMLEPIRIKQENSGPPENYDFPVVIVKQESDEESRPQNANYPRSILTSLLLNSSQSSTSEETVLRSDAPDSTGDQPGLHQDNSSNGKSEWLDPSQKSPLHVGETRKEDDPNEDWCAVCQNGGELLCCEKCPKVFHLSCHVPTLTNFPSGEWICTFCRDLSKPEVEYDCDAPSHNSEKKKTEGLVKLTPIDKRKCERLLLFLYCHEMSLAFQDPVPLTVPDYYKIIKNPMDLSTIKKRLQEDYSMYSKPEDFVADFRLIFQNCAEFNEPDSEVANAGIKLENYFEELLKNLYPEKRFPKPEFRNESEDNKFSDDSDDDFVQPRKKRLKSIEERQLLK

Chain of Tyrosine-protein kinase ABL1 (Homo sapiens) (P00519 whole entry): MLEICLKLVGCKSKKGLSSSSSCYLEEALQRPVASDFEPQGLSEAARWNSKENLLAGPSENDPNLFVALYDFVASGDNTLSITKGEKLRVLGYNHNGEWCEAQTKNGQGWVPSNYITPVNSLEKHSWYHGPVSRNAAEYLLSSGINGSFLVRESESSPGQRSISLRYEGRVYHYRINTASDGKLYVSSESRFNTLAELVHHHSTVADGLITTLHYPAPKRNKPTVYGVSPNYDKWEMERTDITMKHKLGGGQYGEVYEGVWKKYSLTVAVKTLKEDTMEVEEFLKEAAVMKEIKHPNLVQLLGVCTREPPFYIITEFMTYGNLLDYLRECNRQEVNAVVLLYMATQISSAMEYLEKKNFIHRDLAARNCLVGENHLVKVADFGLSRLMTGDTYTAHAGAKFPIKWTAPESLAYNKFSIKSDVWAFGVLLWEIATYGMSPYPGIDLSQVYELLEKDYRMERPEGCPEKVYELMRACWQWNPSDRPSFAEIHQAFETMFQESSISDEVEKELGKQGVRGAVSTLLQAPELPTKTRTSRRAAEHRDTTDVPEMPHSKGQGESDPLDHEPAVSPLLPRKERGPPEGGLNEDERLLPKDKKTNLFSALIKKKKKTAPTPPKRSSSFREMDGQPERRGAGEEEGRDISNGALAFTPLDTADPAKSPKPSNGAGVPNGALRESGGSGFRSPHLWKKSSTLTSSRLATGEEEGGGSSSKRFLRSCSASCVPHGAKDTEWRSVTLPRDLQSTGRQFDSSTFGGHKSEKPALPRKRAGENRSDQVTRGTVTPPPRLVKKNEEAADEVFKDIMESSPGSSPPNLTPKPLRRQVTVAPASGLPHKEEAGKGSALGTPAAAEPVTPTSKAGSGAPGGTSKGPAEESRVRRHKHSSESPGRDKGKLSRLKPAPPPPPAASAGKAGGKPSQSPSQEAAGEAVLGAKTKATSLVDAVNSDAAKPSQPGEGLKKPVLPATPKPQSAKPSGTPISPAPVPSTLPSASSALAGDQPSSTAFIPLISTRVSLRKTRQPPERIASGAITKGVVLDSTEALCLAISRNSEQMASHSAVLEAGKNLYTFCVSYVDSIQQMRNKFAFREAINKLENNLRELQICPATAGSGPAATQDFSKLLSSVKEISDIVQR

`Cc1n[nH]c(C)c1Cc1sc2c(c1C(=O)N1C[C@H](O)CO1)c(=O)n(C)c(=O)n2CC(C)C` gave a ΔTm [1] of 0.44 °C, a ΔTm [2] of -2.67 °C and a ΔTm [3] of 0.95 °C. It also gave a ΔTm [4] of -0.14 °C, a ΔTm [5] of -0.85 °C and a ΔTm [6] of 0.11 °C. For the same compound, the ΔTm [7] was -1.57 °C and the ΔTm [8] was 0.69 °C.

Compound `CC(=O)N[C@@H](CC(=O)O)C(=O)N[C@@H](CCC(=O)O)C(=O)N[C@H](C(=O)N[C@@H](CC(=O)O)C(=O)CCl)C(C)C` has a ΔTm [1] of 0.1 °C, a ΔTm [2] of -2.64 °C and a ΔTm [3] of -0.35 °C. For the same compound, the ΔTm [4] was -0.06 °C, the ΔTm [5] was 0.4 °C and the ΔTm [6] was -0.58 °C. The ΔTm [7] was -1.91 °C and the ΔTm [8] was -0.93 °C.

`CN(C)Cc1ccc(-c2nc3cccc4c3n2CCNC4=O)cc1` was tested, and the ΔTm [1] was 0.45 °C, the ΔTm [2] was 0.14 °C and the ΔTm [3] was 0.42 °C. The ΔTm [4] was -0.01 °C, the ΔTm [5] was 1.99 °C and the ΔTm [6] was 0.01 °C. It also gave a ΔTm [7] of -0.64 °C and a ΔTm [8] of 0.79 °C.

For `Cn1nc2c(=O)n(CC3(O)CCN(C(=O)C[C@H](c4ccccc4)C(F)(F)F)CC3)cnc2c1-c1ccc(CN)cc1`, the ΔTm [1] was 0.68 °C, the ΔTm [2] was -2.51 °C and the ΔTm [3] was 0.12 °C. It also gave a ΔTm [4] of -0.82 °C, a ΔTm [5] of -0.57 °C and a ΔTm [6] of 0.17 °C. The ΔTm [7] was -1.86 °C and the ΔTm [8] was -0.47 °C.

`NCCOCCOCCNC(=O)Cc1ccc(Nc2nc(NCc3ccc(F)cc3)nc(NCC3CCCCC3)n2)cc1` gave a ΔTm [1] of 0.61 °C, a ΔTm [2] of -3.77 °C and a ΔTm [3] of 0.63 °C. It also gave a ΔTm [4] of 0.54 °C, a ΔTm [5] of 0 °C and a ΔTm [6] of 0.37 °C. It also gave a ΔTm [7] of -2.14 °C and a ΔTm [8] of -0.27 °C.

For `C=C(C)[C@@H](CC=C(C)C)C[C@@]12C[C@@H](CC=C(C)C)C(C)(C)[C@@](CC=C(C)C)(C(=O)C(C(=O)c3ccc(O)c(O)c3)=C1O)C2=O`, the ΔTm [1] was 0.52 °C, the ΔTm [2] was -5.01 °C and the ΔTm [3] was -3.75 °C. For the same compound, the ΔTm [4] was 0.51 °C, the ΔTm [5] was -0.68 °C and the ΔTm [6] was -6.65 °C. For the same compound, the ΔTm [7] was 0.51 °C and the ΔTm [8] was -0.01 °C.

`C[C@H](Nc1nc2c(cnn2C2CCCC2)c(=O)[nH]1)c1ccc(Cl)cc1` was tested, and the ΔTm [1] was -2.54 °C, the ΔTm [2] was -1.24 °C and the ΔTm [3] was -1 °C. The ΔTm [4] was 0.11 °C, the ΔTm [5] was -1.9 °C and the ΔTm [6] was -7.46 °C. The ΔTm [7] was -6.85 °C and the ΔTm [8] was 0.56 °C.

With `O=C1CCc2cc(OCCCCc3nnnn3C3CCCCC3)ccc2N1` the ΔTm [1] was 0.01 °C, the ΔTm [2] was -0.81 °C and the ΔTm [3] was -0.24 °C. It also gave a ΔTm [4] of -0.48 °C, a ΔTm [5] of -0.04 °C and a ΔTm [6] of 0.01 °C. The ΔTm [7] was -1.24 °C and the ΔTm [8] was -0.24 °C.

Work on `COc1cc([C@@H]2Oc3c(O)cc([C@H]4Oc5cc(O)cc(O)c5C(=O)[C@@H]4O)cc3[C@H]2CO)ccc1O` yielded a ΔTm [1] of 0.61 °C, a ΔTm [2] of -1.83 °C and a ΔTm [3] of 0.16 °C. It also gave a ΔTm [4] of 0.36 °C, a ΔTm [5] of 3.53 °C and a ΔTm [6] of 0.13 °C. For the same compound, the ΔTm [7] was -1.74 °C and the ΔTm [8] was 1.87 °C.

`Cc1cc(C(=O)N2CCN(C3CN(C(=O)c4ccc(-c5ccccc5)cc4)C3)CC2)no1` gave a ΔTm [1] of 0.78 °C, a ΔTm [2] of -2.08 °C and a ΔTm [3] of -0.01 °C. For the same compound, the ΔTm [4] was 0.33 °C, the ΔTm [5] was 0 °C and the ΔTm [6] was 0.28 °C. The ΔTm [7] was 0 °C and the ΔTm [8] was -0.09 °C.

`Cc1cc(-c2ccccc2)cc(C(=O)NNS(=O)(=O)c2ccccc2)c1F` gave a ΔTm [1] of 0.58 °C, a ΔTm [2] of -6.22 °C and a ΔTm [3] of -3.62 °C. The ΔTm [4] was 0.42 °C, the ΔTm [5] was -3.1 °C and the ΔTm [6] was 0 °C. It also gave a ΔTm [7] of -4.21 °C and a ΔTm [8] of -1.85 °C.

`CC(C)C[C@@H](C=O)NC(=O)[C@@H](NS(=O)(=O)c1ccc(F)cc1)C(C)C` was tested, and the ΔTm [1] was -0.01 °C, the ΔTm [2] was -1.83 °C and the ΔTm [3] was -0.11 °C. For the same compound, the ΔTm [4] was 0.22 °C, the ΔTm [5] was -0.13 °C and the ΔTm [6] was 0.01 °C. The ΔTm [7] was -1.2 °C and the ΔTm [8] was -1.15 °C.

For `COc1cc2c(NC3CCN(C4CCCCC4)CC3)nc(N3CCCN(C(C)C)CC3)nc2cc1OCCCN1CCCCC1`, the ΔTm [1] was 0.29 °C, the ΔTm [2] was -1.02 °C and the ΔTm [3] was 0.48 °C. For the same compound, the ΔTm [4] was 0.1 °C, the ΔTm [5] was 0.08 °C and the ΔTm [6] was -0.69 °C. For the same compound, the ΔTm [7] was 0.32 °C and the ΔTm [8] was 0.36 °C.

Work on `CC(C)c1c(-c2cnn(C(C)(C)C)c2)[nH]c2c(C#N)cnn2c1=O` yielded a ΔTm [1] of 0.32 °C, a ΔTm [2] of -1.11 °C and a ΔTm [3] of 0.15 °C. It also gave a ΔTm [4] of -0.24 °C, a ΔTm [5] of 0.53 °C and a ΔTm [6] of 0.3 °C. The ΔTm [7] was -0.18 °C and the ΔTm [8] was 0.36 °C.

In the case of `CC(=O)N1CCc2c(c(N3CCCc4cc(-c5cnn(C)c5)c(C(F)F)cc43)nn2C2CCOCC2)C1`, the ΔTm [1] is reported as 0.45 °C, the ΔTm [2] is reported as 0.99 °C and the ΔTm [3] is reported as -0.16 °C. The ΔTm [4] was 0.23 °C, the ΔTm [5] was -0.52 °C and the ΔTm [6] was -0.44 °C. It also gave a ΔTm [7] of -1.07 °C and a ΔTm [8] of -1.11 °C.

With `O=C(C[C@@H](C(F)F)n1ccc(F)n1)N1CCC(O)(Cn2cnc3c(cnn3-c3ccc(F)cc3)c2=O)CC1` the ΔTm [1] was 0.8 °C, the ΔTm [2] was -3.01 °C and the ΔTm [3] was 0.2 °C. For the same compound, the ΔTm [4] was 0.03 °C, the ΔTm [5] was -0.6 °C and the ΔTm [6] was 0.27 °C. For the same compound, the ΔTm [7] was -2.33 °C and the ΔTm [8] was 1.94 °C.

Compound `COCc1nc2cnc3cc(-c4c(C)noc4C)c(OC[C@H]4CCNC4)cc3c2n1[C@H](C)c1ccccc1` has a ΔTm [1] of 0.66 °C, a ΔTm [3] of 0.15 °C and a ΔTm [4] of 0.02 °C. For the same compound, the ΔTm [5] was -0.25 °C, the ΔTm [6] was 0.32 °C and the ΔTm [7] was -1.27 °C. It also gave a ΔTm [8] of 1.49 °C.

For `Cn1c(NCCN(CCO)CCCc2ccc([N+](=O)[O-])cc2)cc(=O)n(C)c1=O`, the ΔTm [1] was -0.01 °C, the ΔTm [2] was 0.07 °C and the ΔTm [3] was 0.08 °C. The ΔTm [4] was -0.29 °C, the ΔTm [5] was -0.66 °C and the ΔTm [6] was 0.09 °C. The ΔTm [7] was -1.33 °C and the ΔTm [8] was 0.26 °C.

With `Cc1nc(Nc2ncc(C(=O)Nc3c(C)cccc3Cl)s2)cc(N2CCN(CCO)CC2)n1` the ΔTm [2] was -1.33 °C, the ΔTm [3] was 0.19 °C and the ΔTm [4] was 1.36 °C. It also gave a ΔTm [5] of -0.52 °C, a ΔTm [6] of -0.01 °C and a ΔTm [7] of 4.44 °C. It also gave a ΔTm [8] of -0.67 °C.

In the case of `CS(=O)(=O)c1ccc(-c2nnc(C=Cc3nnc(-c4ccc(C#N)cc4)o3)n2-c2ccccc2Cl)nc1`, the ΔTm [1] is reported as 0.4 °C, the ΔTm [2] is reported as -3.09 °C and the ΔTm [3] is reported as 0.99 °C. The ΔTm [4] was -0.25 °C, the ΔTm [5] was -0.77 °C and the ΔTm [6] was -0.27 °C. For the same compound, the ΔTm [7] was -1.63 °C and the ΔTm [8] was 0.34 °C.
